Bioassay records: PubChem BioAssay, Broad Institute
Sampled rows, rich in hits. Any-hit rate of the full collection: about 2.5%.
c-Myc SMM: c-Myc (human) binding. small molecule microarray, His-c-Myc binding, anti-His fluorescence. calls only. 17,000 tested, 1.5% active. AID 624141;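 active = spot fluorescence over background with P-value below 7% in all four replicate spots, showing protein binding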
Target sequence (P01106 whole entry, looked up): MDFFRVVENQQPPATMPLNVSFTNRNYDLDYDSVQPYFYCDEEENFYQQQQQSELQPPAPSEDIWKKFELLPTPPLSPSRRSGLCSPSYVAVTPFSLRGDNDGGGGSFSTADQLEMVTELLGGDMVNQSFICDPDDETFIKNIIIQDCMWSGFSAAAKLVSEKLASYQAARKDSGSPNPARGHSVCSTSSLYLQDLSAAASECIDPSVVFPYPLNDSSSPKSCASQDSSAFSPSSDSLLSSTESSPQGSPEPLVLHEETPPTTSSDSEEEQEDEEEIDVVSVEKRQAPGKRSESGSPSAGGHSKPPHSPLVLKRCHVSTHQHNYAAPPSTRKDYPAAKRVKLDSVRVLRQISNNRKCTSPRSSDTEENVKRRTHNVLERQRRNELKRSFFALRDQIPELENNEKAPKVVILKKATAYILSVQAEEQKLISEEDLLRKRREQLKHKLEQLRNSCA
NFkB binder: binds human NF-kappa-B p105 on microarray. P19838. Small molecule microarray, anti-His fluorescence binding. calls only. 17,000 tested, 1.3% active;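 active = spot fluorescence over background significantly raised, with a chance value under 7% in all four replicate spots of the compound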;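 also: probe protein is his-tagged human p50 processed subunit at 1 µg/ml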
STAT3 SMM: binders of human STAT3. P40763. Small molecule microarray, His-STAT3 binding, anti-His fluorescence. calls only. 17,000 tested, 0.2% active;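 active = compounds whose four printed spots each show fluorescence over background unusually high for their array block, chance value under 7%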
p53 mut binder: binds human mutant p53 on microarray. AID 624136. calls only. 17,000 tested, 0.4% active. small molecule microarray binding, anti-GST fluorescence;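 active = compounds whose four printed spots each glow above background more than chance allows, each with a p-value under 7%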
Calls only; - = inactive; + = active, no number.

SMILES | c-Myc SMM | NFkB binder | STAT3 SMM | p53 mut binder
C[C@H](CO)N1C[C@H](C)[C@H](CN(C)C(=O)CCC(F)(F)F)OCCCC[C@H](C)Oc2ccc(NC(=O)c3ccncc3)cc2C1=O | + | + | - | -
CN(CCC#N)S(=O)(=O)c1cccc2nsnc12 | - | - | - | -
CC(C)NC(=O)N(C)C[C@@H]1OCCCC[C@@H](C)Oc2ccc(NC(=O)c3ccncc3)cc2C(=O)N([C@H](C)CO)C[C@@H]1C | - | - | - | -
C/C1=C/CC/C(CO)=C\[C@H]2OC(=O)C(CN3CCCC3C(=O)O)[C@@H]2[C@@H](OC(=O)C(C)CO)C1 (stereo partly specified) | - | - | - | -
C[C@@H]1CN([C@@H](C)CO)C(=O)Cc2cc(N(C)C)ccc2O[C@H]1CN(C)S(=O)(=O)c1cccs1 | + | - | - | -
C[C@H](CO)N1C[C@H](C)[C@@H](CN(C)Cc2ccc(C(F)(F)F)cc2)Oc2ccc(NC(=O)Cc3cn(C)c4ccccc34)cc2CC1=O | + | + | - | -
O=C1O[C@@H](c2ccccc2)[C@@H](c2ccccc2)N2[C@@H](c3ccc(OCCO)cc3)[C@]3(C(=O)Nc4ccccc43)[C@@H](C(=O)N3CCCCCCC3)[C@H]12 | + | + | - | +
COC(=O)c1ccccc1NC(=O)C(C)Oc1ccccc1 (stereo unspecified) | - | - | - | -
COc1ccc2nc(Nc3nc(C)c(CCC(C)C)c(=O)[nH]3)nc(C)c2c1 | - | + | - | -
CC(=O)c1cn(CC(=O)Nc2cccc(C(F)(F)F)c2)c2ccccc12 | - | - | - | -
COC(=O)c1c(NC(=S)NCc2ccco2)sc2c1CCC(C)C2 (stereo unspecified) | - | - | - | -
COc1ccccc1Cn1c(NCC(C)O)nc2c1c(=O)n(C)c(=O)n2C (stereo unspecified) | - | - | - | -
COC(=O)C(CC#Cc1ccc2c(c1)[C@]1(C(=O)N2)[C@H](C(=O)N2CCCCCCC2)[C@H]2C(=O)O[C@H](c3ccccc3)[C@H](c3ccccc3)N2[C@@H]1c1ccc(OCCO)cc1)C(=O)OC | - | - | - | +
CCc1ccc(NC(=O)COc2ccc(NC(C)=O)cc2)cc1 | - | - | - | -
Cc1noc(C)c1NC(=O)Nc1ccc2c(c1)C(=O)N([C@H](C)CO)C[C@@H](C)[C@@H](CN(C)C(=O)C1CCCCC1)OCCCC[C@H](C)O2 | - | - | - | -
OCCN(CCO)Cc1ccc(Br)cc1 | - | - | - | +
C[C@H]1CN([C@@H](C)CO)C(=O)Cc2cc(NC(=O)Nc3ccc(F)cc3)ccc2O[C@H]1CN(C)CC1CC1 | - | - | + | -
COc1cc(C(=O)OC[C@@]2(O)CO[C@H](OC3C(CO)OC(OC(C)/C=C/C4(O)C(C)CC(O)CC4(C)C)C(O)C3O)[C@@H]2O)cc(OC)c1O (stereo partly specified) | - | - | - | -
COc1ccc(NC(=O)CSc2n[nH]c(-c3ccc(Cl)cc3Cl)n2)cc1 | - | - | - | -
CSc1ccc(C2CN3CCCC3c3ccccc32)cc1 (stereo unspecified) | - | - | - | -
C[C@@H]1CCCCO[C@H](CN(C)C(=O)CCC(F)(F)F)[C@@H](C)CN([C@H](C)CO)C(=O)c2cc(NC(=O)c3ccncc3)ccc2O1 | - | - | - | -
C[C@H]1CN([C@@H](C)CO)C(=O)c2cccc(NC(=O)NC3CCCCC3)c2O[C@H]1CN(C)C(=O)Nc1ccc(C(F)(F)F)cc1 | - | - | - | -
C[C@@H]1CN([C@H](C)CO)C(=O)c2cc(NC(=O)c3ccncc3)ccc2O[C@@H](C)CCCCO[C@H]1CN(C)C | + | - | - | -
COCC1OC(OC(C)(C)C2CCC3(C)C=C(C4CCC5C4(C)CC(O)C4OC(C(C)(C)OC6OC(CO)C(O)C(O)C6NC(C)=O)CCC45C)CCC3O2)C(NC(C)=O)C(O)C1O (stereo unspecified) | + | + | - | -
Cc1ccc(OCC(=O)N(c2ccccn2)C2CCCCC2)c(C)c1 | - | - | - | -
SMILES | c-Myc SMM | NFkB binder | STAT3 SMM | p53 mut binder
Cc1noc(C)c1S(=O)(=O)Nc1ccc2c(c1)CC(=O)N([C@H](C)CO)C[C@@H](C)[C@@H](CN(C)Cc1ccc(-c3ccccc3)cc1)O2 | + | - | + | -
CCc1ccc(C(Nc2cc(C)ccn2)c2ccc3cccnc3c2O)cc1 (stereo unspecified) | - | - | - | +
O=C1O[C@@H](c2ccccc2)[C@@H](c2ccccc2)N2[C@@H](c3ccc(O)cc3)[C@]3(C(=O)Nc4ccc(C#CCCO)cc43)[C@@H](C(=O)N3CCCCCCC3)[C@H]12 | - | - | - | -
O=C(Nc1sc2c(c1C(=O)NCc1ccco1)CCC2)c1sc2ccccc2c1Cl | + | - | - | -
C[C@@H]1CCCCO[C@H](CN(C)C(=O)CCC(F)(F)F)[C@@H](C)CN([C@H](C)CO)C(=O)c2cc(NC(=O)CCC(F)(F)F)ccc2O1 | + | + | - | +
COc1ccc(S(=O)(=O)N(C)C[C@H]2Oc3ccc(NC(=O)Nc4ccc(C(F)(F)F)cc4)cc3CC(=O)N([C@H](C)CO)C[C@H]2C)cc1 | + | - | - | -
O=C(Nc1cccc(Cl)c1)c1ccc(NCc2ccco2)c([N+](=O)[O-])c1 | - | - | - | -
O=C(O)CSc1nc2cc(F)c(F)cc2[nH]1 | - | - | - | -
COc1ccc(C#Cc2ccc3c(c2)[C@]2(C(=O)N3)[C@H](c3ccc(O)cc3)N3[C@H](c4ccccc4)[C@H](c4ccccc4)OC(=O)[C@H]3[C@@H]2C(=O)N2CCCCCCC2)cc1 | - | - | + | +
C[C@@H]1CCCCO[C@H](CN(C)C(=O)CCC(F)(F)F)[C@H](C)CN([C@@H](C)CO)C(=O)c2cc(NC(=O)c3ccncc3)ccc2O1 | - | + | - | -
Cc1cccc(C)c1OCC(=O)NCc1cccnc1 | - | - | - | -
C[C@H]1CN([C@@H](C)CO)C(=O)c2cccc(NC(=O)NC3CCCCC3)c2O[C@H]1CN(C)C(=O)NC1CCCCC1 | + | + | - | -
CO[C@H]1/C=C\O[C@@]2(C)Oc3c(C)c(O)c4c(O)c(c(/C=N/N5CCN(C)CC5)c(O)c4c3C2=O)NC(=O)/C(C)=C\C=C[C@H](C)[C@H](O)[C@@H](C)[C@@H](O)[C@@H](C)[C@H](OC(C)=O)[C@@H]1C | - | - | - | -
O=C1O[C@@H](c2ccccc2)[C@@H](c2ccccc2)N2[C@@H](c3ccc(OCCO)cc3)[C@]3(C(=O)Nc4ccc(C#CCCO)cc43)[C@@H](C(=O)N3CCCCCCC3)[C@H]12 | - | - | - | -
C=CCOC(=O)[C@H]1[C@@H]2C(=O)O[C@@H](c3ccccc3)[C@@H](c3ccccc3)N2[C@@H](c2ccc(OCCOC(=O)[C@@H]3C[C@@H]4C(=O)NCC(=O)N4[C@@H]3c3ccc(O)cc3)cc2)[C@]12C(=O)Nc1ccccc12 | - | + | - | -
COc1ccccc1NC(=O)c1c(C)nc(Nc2nc3ccccc3o2)nc1C | - | - | - | -
COc1cc(/C=C/CO)ccc1OC/C=C(\C)CCC=C(C)C | - | - | - | -
Cc1ccc(NC(=O)c2cccc(NC(=O)CCC(=O)O)c2)cc1C | - | - | - | -
